This note sets out measurements from PubChem BioAssay (NCATS).

Records with an inconclusive call do not appear. Active and inactive are the calls of the source. Unless noted, calls come from the whole dose curve; as a rule, active = well fitted curve in the direction sought with a large enough effect; inconclusive = small, poorly fitted or top-dose-only effect, or another doubt; inactive = no such curve, though single readings can be large; an effect the other way counts as inactive or inconclusive. Some results are limits rather than exact numbers.

In experiment [1] the target is Cytochrome P450 1A2 (Homo sapiens) (UniProt P05177). Briefly: p450-cyp1a2 (AID 410; calls by dose curve; note: potency is the fitted concentration of half-maximal effect). The gist of the method: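 Luminescent demethylation readout: Luciferin-ME (100uM, equal to Km) turned over by 20nM CYP1A2 for 60 min at room temperature after NADPH regeneration addition, following 10 min compound preincubation. Normalization used 57 uM furafylline as full inhibition.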

Experiment [2] is described as follows: NFAT Signaling Pathway (AID 444; active = well fitted curve in either direction with a large enough effect, not every such curve was filed as active;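 note: carbachol stimulus at about its EC50 of 1 µM final; % is set by controls: 0 for no effect and ±100 for the full control effect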). The following applies: Jurkat NFAT-bla M1, carbachol, beta-lactamase ratio, 5 h; at 7.69 µM (top of the series) unless noted. The gist of the method: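 Jurkat cells carrying an NFAT-driven β-lactamase reporter and co-transfected muscarinic M1 receptor were treated with compound plus carbachol (1 uM final, an EC50 level) for 5 h at 37 °C. CCF4 loading followed for 1 h at RT; 460/530 nm ratio gave %activity.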

Experiment [3] is described as follows: Stat Signaling Pathway (AID 446; active = well fitted curve in either direction with a large enough effect, not every such curve was filed as active;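 note: ME-180 cervical cancer cells given 40 pM IL-6 alongside compound; SIE-controlled beta-lactamase reporter measured as 460/530 nm FRET emission ratio; % is set by controls: 0 for no effect and ±100 for the full control effect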). The following applies: ME-180 SIE beta-lactamase reporter, IL-6 stimulated, 5 h; at 7.69 µM (top of the series) unless noted. Put shortly: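 Normalization used AC90 stimulation (300 pM IL-6) and AC90 inhibition (125 nM pan-JAK inhibitor at 40 pM IL-6). The underlying signal is SIE-driven beta-lactamase in ME-180 cells after 5 h IL-6 exposure with compound.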

Experiment [4] addresses Glucocorticoid receptor (Homo sapiens) (UniProt P04150). Briefly: GR-GFP Redistribution (AID 450;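 active = compounds whose dose series gives a full or clear partial fitted curve of increased nuclear translocation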; note: potency is the fitted concentration of half-maximal effect). The following applies: U2OS GR-GFP nuclear translocation, laser cytometry, 2 h.
For experiment [5] the target is unchanged. Briefly: GR-EFC Redistribution (AID 451; calls by dose curve; note: potency is the fitted concentration of half-maximal effect). To be noted: CHO-K1 GR-EFC translocation, beta-gal luminescence, 2 h. The gist of the method: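 CHO-K1 cells stably expressing nuclear-localized β-gal enzyme acceptor and GR fused C-terminally to the enzyme donor fragment; ligand-driven nuclear translocation restores β-gal by complementation. Compounds titrated up to 46 uM final, 2 h at 37 °C; luminescence read.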

Experiment [6] concerns the target Mitogen-activated protein kinase 10 (Mus musculus) (UniProt Q61831). Briefly: JNK3 AlphaScreen Assay (AID 530; active = well fitted curve in either direction with a large enough effect, not every such curve was filed as active;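 note: kinase came from lysate of stimulated human HepG2 cells; signal reports phosphorylation of biotinylated GST-cJun 1-79 at Ser73 with 10 µM ATP; % is set by controls: 0 for no effect and ±100 for the full control effect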). The gist of the method: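 Phosphorylation of biotinylated GST-cJun(1-79) at Ser73 is measured by AlphaScreen proximity luminescence. Enzyme is JNK3 in HepG2 lysates activated with interleukin-1beta and tumor necrosis factor alpha; ATP is 10 uM final.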

Experiment [7] concerns the target 3',5'-cyclic-AMP phosphodiesterase 4B (Homo sapiens) (UniProt Q07343). The experiment is described as follows: qHTS Assay for Inhibitors of PDE-IV (AID 607; active = well fitted activation curve with a large enough effect in the main read-out, with a control signal flat, not every such curve was filed as active; note: % of control where 0% means no effect). Put shortly: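 HEK293 ACTOne cells with CNG channel (1000/well), endogenous PDE4; membrane potential dye, compounds up to 22.9 uM final. Fluorescence Ex 535/Em 590; RO 20-1724 (100 uM final) as reference.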
On the technique in general: In qHTS, concentration-response curves come from the screen itself.

Experiment [8] addresses Cytochrome P450 2C9 (Homo sapiens) (UniProt P11712). The experiment is described as follows: qHTS Assay for Inhibitors and Substrates of Cytochrome P450 2C9 (AID 883). Note: % is set by controls: 0 for no effect and ±100 for the full control effect; nearly all actives have a fitted effect of over 60% in size. The gist of the method:
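CYP2C9 deoxyluciferin hydroxylation, 37C, 60 min with NADPH regeneration; 10nM enzyme, 100uM Luciferin-H (KM). Glo detection reagent stopped reaction; luminescence normalized to sulphaphenazole (57uM) full inhibition.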

Experiment [9] has as its target Cytochrome P450 3A4 (Homo sapiens) (UniProt P08684). Briefly: qHTS Assay for Activators of Cytochrome P450 3A4 (AID 885). Note: nearly all actives have a fitted effect of over 65% in size. Put shortly: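 Human CYP3A4 dealkylates Luciferin-PPXE to luciferin, which luciferase detection converts to light. Substrate was at its KM (25uM), buffer 200mM KPO4, reaction 60 min at RT.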
Experiment [10] is described as follows: Confirmation and Secondary Assay for Modulators of Hemoglobin Beta Chain Splicing at IVS2 654 locus (AID 910).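 Note: per-well total GFP intensity by laser scanning cytometry after 2-day treatment; % of control where 0% means no effect.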 The gist of the method:
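HeLa cells stably carrying EGFP interrupted by mutant beta-globin IVS2-654 intron (CMV-driven) were treated with compound for 2 days at 37C; corrected splicing was scored as total peak GFP intensity per well (488 nm excitation, 500-520 nm emission).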

Experiment [11] in a line: Confirmation and Secondary Assay for Modulators of Hemoglobin Beta Chain Splicing at IVS2 705 locus (AID 930).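 Note: HeLa cells stably expressing the EGFP-705 splicing reporter; GFP fluorescence per well restored by corrected splicing of the IVS2-705 intron in EGFP; % of control where 0% means no effect.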 Put shortly:
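HeLa EGFP-705 reporter; 500 cells/well, o/n 37C 5% CO2; cpd 2 d; 488 ex/500-520 em laser scan; total peak GFP intensity/well. Ref: 500 nM […] antisense PNA.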

The nature of experiment [12]: qHTS Assay for Lipid Storage Modulators (AID 1519; calls by dose curve). The following applies: Drosophila S3 cells, BODIPY lipid droplet/cell ratio, laser cytometry, cells loaded with oleic acid. Put shortly: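 Cells seeded at 5,000 per well were treated with compounds over a concentration series and loaded with oleic acid (400 uM, as added). Lipid droplet fluorescence (488 nm excitation, 500-530 nm channel) was read by laser-scanning cytometry and normalized to 20 uM Triacsin C.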

Experiment [13] has as its target Ubiquitin carboxyl-terminal hydrolase 1 (Homo sapiens) (UniProt O94782). Briefly: Inhibitors of USP1/UAF1: Pilot qHTS (AID 504865).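 Note: rhodamine fluorescence freed from ubiquitin-rhodamine substrate followed over time; top concentration of the series differs between compounds; % is set by controls: 0 for no effect and ±100 for the full control effect; nearly all actives have a fitted effect of over 35% in size.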 Put shortly:
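Deubiquitinase activity followed as kinetic rhodamine fluorescence release from 150 nM Ub-Rho. 1 nM USP1/UAF1 with compound, after 15 min room-temperature preincubation, in HEPES pH 7.8 buffer containing TCEP, EDTA, BSA and Tween-20.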

Experiment [14] is described as follows: Primary qHTS for small molecule stabilizers of the endoplasmic reticulum resident proteome: Secreted ER Calcium Modulated Protein (SERCaMP) assay (AID 1508630). Note: % is set by controls: 0 for no effect and ±100 for the full control effect. Put shortly:
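The SH-SY5Y reporter protocol was run at 3 concentrations up to 38.3 uM (primary) or 11 concentrations (follow-up): 16 h compound, 100 nM thapsigargin for 4 h, then extracellular luciferase luminescence.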

Experiment [15] in a line: AP1 Signaling Pathway (AID 357; active = well fitted curve in either direction with a large enough effect, not every such curve was filed as active). To be noted: ME-180 (cervical carcinoma) AP-1-bla reporter, EGF-induced, beta-lactamase ratio, 5 h; at 7.69 µM (top of the series) unless noted. The gist of the method: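 Beta-lactamase reporter under AP-1 response element, ME-180 background. Stimulus: EC50 EGF. Compound exposure 5 h, 37 °C. Detection: CCF4, 2.5 h RT, 460/530 nm. Values: AC50 from titration.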

For experiment [16], the target named is Dual specificity protein kinase CLK4 (Homo sapiens) (UniProt Q9HAZ1). The experiment is described as follows: qHTS Assay for Inhibitors of CDC-like Kinase 4 (Kinase-Glo Assay) (AID 1770). Note: % is set by controls: 0 for no effect and ±100 for the full control effect; nearly all actives have a fitted effect of over 65% in size. Put shortly: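 Luminescent ATP-depletion read-out (Kinase-Glo) after 4.5 h room-temperature reaction of Clk4 (25 nM final) with RS peptide (100 uM) and ATP (1 uM), pH 7.5 Tris buffer with MgCl2 and DTT.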

Experiment [17] shares this target. The experiment is described as follows: qHTS Assay for Inhibitors of CDC-like Kinase 4 (ADP-Glo Assay) (AID 1771). Note: % is set by controls: 0 for no effect and ±100 for the full control effect; nearly all actives have a fitted effect of over 70% in size. Put shortly: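 ADP production was read by ADP-Glo luminescence after residual ATP depletion, following 1 h room-temperature reaction of 25 nM Clk4, 1 uM ATP and 100 uM RS peptide with MgCl2, EGTA, DTT and Triton X-100.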
Experiment [18] shares this target. Briefly: qHTS Assay for Inhibitors of CDC-like Kinase 4 (ADP-FP Assay) (AID 1795).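 Note: recombinant human CLK4 phosphorylating RS repeat peptide at 1 µM ATP; % is set by controls: 0 for no effect and ±100 for the full control effect; nearly all actives have a fitted effect of over 60% in size.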 The gist of the method:
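Kinase activity was measured as ADP production using Transcreener orange tracer (4 nM) and ADP antibody (1 ug/mL) fluorescence polarization, with ADP calculated from a calibration curve. The 1 h reaction contained 6.25 nM Clk4, 1 uM ATP and 100 uM RS peptide at pH 7.5 with Mg2+.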

Sequence of Dual specificity protein kinase CLK4 (Homo sapiens) (Q9HAZ1 whole entry, looked up): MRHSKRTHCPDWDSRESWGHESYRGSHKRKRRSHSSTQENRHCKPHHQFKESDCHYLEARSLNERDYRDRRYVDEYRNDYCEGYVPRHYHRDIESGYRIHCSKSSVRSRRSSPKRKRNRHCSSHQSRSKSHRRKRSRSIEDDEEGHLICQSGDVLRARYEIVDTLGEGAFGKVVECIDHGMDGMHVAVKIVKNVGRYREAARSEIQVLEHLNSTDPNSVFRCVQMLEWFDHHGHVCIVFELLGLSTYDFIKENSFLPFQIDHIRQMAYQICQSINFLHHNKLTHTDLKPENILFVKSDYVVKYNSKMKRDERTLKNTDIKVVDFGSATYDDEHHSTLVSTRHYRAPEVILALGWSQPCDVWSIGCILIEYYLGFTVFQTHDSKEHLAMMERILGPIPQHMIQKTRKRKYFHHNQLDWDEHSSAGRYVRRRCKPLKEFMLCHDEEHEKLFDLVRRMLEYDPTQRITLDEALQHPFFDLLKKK
Sequence of Glucocorticoid receptor (Homo sapiens) (P04150 whole entry, looked up, the tested form may be a part): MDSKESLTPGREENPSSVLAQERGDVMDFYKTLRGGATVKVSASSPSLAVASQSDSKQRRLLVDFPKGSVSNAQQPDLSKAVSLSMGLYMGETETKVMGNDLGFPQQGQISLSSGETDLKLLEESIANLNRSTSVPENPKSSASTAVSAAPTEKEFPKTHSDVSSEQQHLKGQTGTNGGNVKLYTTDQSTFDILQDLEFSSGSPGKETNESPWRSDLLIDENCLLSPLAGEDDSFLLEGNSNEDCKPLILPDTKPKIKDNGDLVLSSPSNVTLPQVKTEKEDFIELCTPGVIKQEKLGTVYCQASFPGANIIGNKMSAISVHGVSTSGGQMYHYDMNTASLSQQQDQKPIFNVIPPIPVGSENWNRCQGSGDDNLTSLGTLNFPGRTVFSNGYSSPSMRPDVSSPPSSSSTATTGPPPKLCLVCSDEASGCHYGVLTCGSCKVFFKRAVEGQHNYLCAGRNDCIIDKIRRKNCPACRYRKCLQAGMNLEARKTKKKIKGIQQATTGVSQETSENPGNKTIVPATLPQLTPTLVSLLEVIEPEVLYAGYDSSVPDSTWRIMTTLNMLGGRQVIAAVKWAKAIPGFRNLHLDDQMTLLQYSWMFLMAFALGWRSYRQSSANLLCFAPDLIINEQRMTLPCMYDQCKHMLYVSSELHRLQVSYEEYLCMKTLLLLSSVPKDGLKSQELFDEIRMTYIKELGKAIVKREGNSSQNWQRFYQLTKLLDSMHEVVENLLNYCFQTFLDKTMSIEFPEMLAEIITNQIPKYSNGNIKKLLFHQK
Sequence of Cytochrome P450 1A2 (Homo sapiens) (P05177 whole entry, looked up): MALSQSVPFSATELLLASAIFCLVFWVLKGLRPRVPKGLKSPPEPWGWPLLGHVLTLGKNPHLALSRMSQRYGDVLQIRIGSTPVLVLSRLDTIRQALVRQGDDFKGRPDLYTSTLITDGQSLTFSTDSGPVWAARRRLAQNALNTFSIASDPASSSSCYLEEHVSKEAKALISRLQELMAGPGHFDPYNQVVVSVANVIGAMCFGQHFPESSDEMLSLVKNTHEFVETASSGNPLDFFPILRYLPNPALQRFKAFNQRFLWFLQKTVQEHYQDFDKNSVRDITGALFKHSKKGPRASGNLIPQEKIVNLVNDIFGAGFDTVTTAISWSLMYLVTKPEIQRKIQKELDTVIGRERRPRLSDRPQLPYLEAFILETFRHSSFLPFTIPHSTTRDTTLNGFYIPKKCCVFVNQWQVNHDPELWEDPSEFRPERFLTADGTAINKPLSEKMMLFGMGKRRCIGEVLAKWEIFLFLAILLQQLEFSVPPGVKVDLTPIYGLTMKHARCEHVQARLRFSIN
Sequence of Cytochrome P450 3A4 (Homo sapiens) (P08684 whole entry, looked up): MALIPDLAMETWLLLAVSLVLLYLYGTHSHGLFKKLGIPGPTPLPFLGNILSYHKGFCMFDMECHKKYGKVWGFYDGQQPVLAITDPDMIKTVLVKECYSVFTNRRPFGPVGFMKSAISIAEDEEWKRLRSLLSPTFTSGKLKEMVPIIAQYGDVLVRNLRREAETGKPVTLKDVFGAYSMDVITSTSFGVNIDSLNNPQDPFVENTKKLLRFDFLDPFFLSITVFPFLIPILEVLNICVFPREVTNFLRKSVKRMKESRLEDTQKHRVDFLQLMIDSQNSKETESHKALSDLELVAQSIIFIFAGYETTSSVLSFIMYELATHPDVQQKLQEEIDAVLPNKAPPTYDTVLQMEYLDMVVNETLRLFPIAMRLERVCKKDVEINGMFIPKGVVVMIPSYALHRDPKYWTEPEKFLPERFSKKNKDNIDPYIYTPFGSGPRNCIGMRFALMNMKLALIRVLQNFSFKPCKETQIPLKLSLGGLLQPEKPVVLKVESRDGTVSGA
Sequence of Ubiquitin carboxyl-terminal hydrolase 1 (Homo sapiens) (O94782 whole entry, looked up): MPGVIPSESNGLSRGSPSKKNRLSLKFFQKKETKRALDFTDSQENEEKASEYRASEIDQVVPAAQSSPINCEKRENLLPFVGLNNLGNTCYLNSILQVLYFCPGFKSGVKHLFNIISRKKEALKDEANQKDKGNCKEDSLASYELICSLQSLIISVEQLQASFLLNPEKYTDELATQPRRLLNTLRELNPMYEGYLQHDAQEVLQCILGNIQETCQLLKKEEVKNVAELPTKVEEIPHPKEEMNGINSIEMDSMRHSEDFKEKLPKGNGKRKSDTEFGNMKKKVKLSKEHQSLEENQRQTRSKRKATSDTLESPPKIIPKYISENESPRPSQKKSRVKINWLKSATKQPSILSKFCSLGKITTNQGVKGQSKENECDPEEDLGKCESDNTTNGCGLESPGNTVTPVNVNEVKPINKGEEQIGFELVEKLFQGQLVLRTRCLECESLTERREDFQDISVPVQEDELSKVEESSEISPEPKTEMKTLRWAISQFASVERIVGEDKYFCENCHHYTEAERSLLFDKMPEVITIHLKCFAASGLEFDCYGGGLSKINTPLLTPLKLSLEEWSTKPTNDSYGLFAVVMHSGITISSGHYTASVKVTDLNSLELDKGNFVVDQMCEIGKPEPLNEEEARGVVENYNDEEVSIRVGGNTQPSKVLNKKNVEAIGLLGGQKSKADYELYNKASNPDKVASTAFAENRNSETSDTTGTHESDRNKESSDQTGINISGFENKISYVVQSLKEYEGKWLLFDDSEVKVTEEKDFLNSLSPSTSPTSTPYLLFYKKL
Sequence of Cytochrome P450 2C9 (Homo sapiens) (P11712 whole entry, looked up): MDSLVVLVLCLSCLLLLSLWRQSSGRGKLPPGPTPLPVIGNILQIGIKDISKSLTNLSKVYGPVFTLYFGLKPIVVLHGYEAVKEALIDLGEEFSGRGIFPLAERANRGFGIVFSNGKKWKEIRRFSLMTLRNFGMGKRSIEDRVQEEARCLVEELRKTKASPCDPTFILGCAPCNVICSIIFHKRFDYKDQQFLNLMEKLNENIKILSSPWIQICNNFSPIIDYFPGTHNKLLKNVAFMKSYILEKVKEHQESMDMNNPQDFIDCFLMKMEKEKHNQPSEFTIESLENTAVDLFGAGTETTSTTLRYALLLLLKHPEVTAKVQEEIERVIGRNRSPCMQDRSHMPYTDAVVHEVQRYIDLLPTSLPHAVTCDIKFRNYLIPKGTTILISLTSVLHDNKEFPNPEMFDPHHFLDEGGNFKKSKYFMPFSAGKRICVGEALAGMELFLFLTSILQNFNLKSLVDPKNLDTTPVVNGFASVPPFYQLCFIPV
Sequence of 3',5'-cyclic-AMP phosphodiesterase 4B (Homo sapiens) (Q07343 whole entry, looked up): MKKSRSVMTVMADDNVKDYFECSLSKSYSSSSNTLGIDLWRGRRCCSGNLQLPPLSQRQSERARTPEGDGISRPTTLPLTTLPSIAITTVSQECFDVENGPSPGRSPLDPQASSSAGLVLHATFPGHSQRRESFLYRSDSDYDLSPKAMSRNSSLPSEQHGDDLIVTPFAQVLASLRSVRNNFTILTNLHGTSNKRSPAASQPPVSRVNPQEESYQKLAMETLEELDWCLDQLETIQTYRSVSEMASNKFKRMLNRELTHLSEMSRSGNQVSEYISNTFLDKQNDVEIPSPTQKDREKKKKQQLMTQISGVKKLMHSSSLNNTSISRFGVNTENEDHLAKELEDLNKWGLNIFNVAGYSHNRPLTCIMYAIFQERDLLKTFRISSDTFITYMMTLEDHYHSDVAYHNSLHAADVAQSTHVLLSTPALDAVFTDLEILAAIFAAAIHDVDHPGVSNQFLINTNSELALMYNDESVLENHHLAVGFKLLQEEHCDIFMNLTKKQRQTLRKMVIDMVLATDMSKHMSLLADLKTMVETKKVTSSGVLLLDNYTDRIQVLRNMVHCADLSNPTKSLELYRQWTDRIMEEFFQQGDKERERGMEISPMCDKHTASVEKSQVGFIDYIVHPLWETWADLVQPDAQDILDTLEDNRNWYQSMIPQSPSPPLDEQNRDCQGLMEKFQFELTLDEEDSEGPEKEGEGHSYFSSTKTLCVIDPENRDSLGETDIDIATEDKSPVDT

For the compound `CN(C)c1ccnc(-c2cccc(NS(C)(=O)=O)c2)n1`, the values for the Potency in experiment [1], in experiment [4] and in experiment [5] were 1.58 µM (active), > 46 µM (inactive) and > 46 µM (inactive), respectively. The activity change, negative = inhibition in [2] was 0.933% (inactive); in experiment [8] it was 2.49% [at 2.29 µM] (inactive); in [12] (at 57.5 µM (top of the series)) it was 11.6% (inactive). Also, the activity, negative = inhibition in experiment [3] was 3.11% (inactive). The compound was called inactive in experiment [6], in experiment [10] and in experiment [11]. Further, the Potency result in [7], in experiment [9], in [13] and in experiment [14] was “inactive” each time. Besides, the results for the max response in [12] (measured here: cell count channel max response) and in [12] (measured here: lipid channel max response) were 7.48% and 20%, respectively.
With `CCNc1ncc2nc(-c3cn(C)c4ccccc34)c(=O)n(C)c2n1`, the activity change, negative = inhibition in experiment [15] was -15.1% (inactive); in [2], 2.68% (inactive). The Potency in experiment [1] was 0.1 µM (active); in experiment [4], > 9.22 µM (inactive); in experiment [5], > 46 µM (inactive). Moreover, the activity, negative = inhibition in experiment [3] was -2.13% (inactive). The compound was classed as inactive in experiment [6]. The Potency entry in experiment [9], in [16], in [17], in experiment [18], in experiment [13] and in [14] was “inactive” each time.
